# Source: the supplement of paper PMC6555819
# How the values were obtained:
# Assay in all cases: PBM binding z-score (relative to random genomic background probes); higher = stronger binding; sequences stand for … in GC…GCGATTGACAGCGTAGAATGAAGG
# [1] = test system: RARb homodimer (NR concentration 270 nM)
# In short: (§1)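 Probes were double-stranded and carried 34-nt variable regions with direct-repeat seeds, single-nucleotide variants, half-site ablations and random human genomic background sequences, printed on custom Agilent 4×180K protein-binding microarrays. Arrays were incubated 1 h with ligand-free nuclear receptor dimers in PBS pH 7.4, 2% milk, 0.02% Triton X-100, 1 mM DTT, 0.2 mg/mL BSA and 0.4 mg/ml salmon testes DNA. Antibodies against each partner (one per run) detected binding, and scanned fluorescence was regression-normalized. Binding z-scores use the random background probes as reference.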
# [2] = test system: RARg:RXRa (NR concentration 270 nM, RXRa partner concentration 90 nM)
# In short: as §1
# [3] = test system: RARg homodimer (NR concentration 270 nM)
# In short: as §1
# [4] = test system: RXRa DBDmut IVT, anti-RXR (DBD mutation: RXRa K156A/R161A, NR concentration 90 nM)
# In short: as §1
# [5] = test system: RXRa homodimer (NR concentration 180 nM)
# In short: as §1
# [6] = test system: THRa:RXRa (NR concentration 90 nM, RXRa partner concentration 90 nM)
# In short: as §1
# [7] = test system: THRa homodimer (NR concentration 90 nM)
# In short: as §1
# [8] = test system: VDR homodimer (NR concentration 270 nM)
# In short: as §1
Sequence,PBM binding z-score [1],PBM binding z-score [2],PBM binding z-score [3],PBM binding z-score [4],PBM binding z-score [5],PBM binding z-score [6],PBM binding z-score [7],PBM binding z-score [8]
CGTCCAAGGTCAGACAGGTCAGTGAATGCCGAGT,4.84,5.32,6.13,3.11,4.43,3.97,2.16,3.77
CCTAGTTGGTCATGAGGTCACACACCGGATATGA,4.66,5.3,4.46,2,5.17,4.72,5.35,4.1
CCTGCTAGGTCAATGGTCAGATAAAGCAGCTCGC,2.54,3.8,4.61,1.55,2.45,2.12,0.626,0.232
AGAACGAGGGCCATGAGTTGATAGCACGGGTGGC,0.111,0.395,0.308,-0.019,0.448,-0.138,-0.79,0.371
CCTCCTAGGTCAATGGTCAGCTAAAGCAGCTCGC,3.17,3.66,4.2,1.03,2.16,2.61,1.17,0.912
TCTCGGAGGACACGAAGGTAAGAGCTTTCCAGAG,0.164,0.396,1.27,0.371,-0.0884,1.18,0.0809,-0.641
TCCAGCAGGCCAGAGGGTCACTCAAGAGGTACGG,2.93,2.61,1.71,0.301,2.29,1.7,-0.473,0.227
AGGCAAAGTTCATCTAGGTAACGTAAGATATGCT,3.56,5.33,5.75,4.59,4.37,3.18,0.436,4.85
AATAGCAGGCCAAGTTTGGGTCACTCAAACAAAG,2.31,2.53,1.67,-0.564,0.964,2.63,0.748,0.388
TCATATAGGTAAAAGGTGAAAGTCGGTGTGGTAA,2.06,2.24,1.17,1.87,2.96,1.77,0.633,0.737
AATACAGAGTCACTAGGCCAGAGTAGGTACGAAT,0.0526,0.21,0.516,-0.494,0.28,-0.12,-0.685,-0.0774
TAATATAGGTAATACAGGTGAAAGTCGGCATCTA,0.493,0.614,0.786,0.247,0.906,0.893,0.26,0.35
CCTTACGGGTCACTACAGGTTATAGCATCGGAGT,3.27,4.6,4.47,1.7,4.64,4.19,-0.0959,1.31
ATATGTAGGTTAGCTGGGGTCATTGAGACTAGGC,3.66,4.03,2.91,1.82,5.63,4.83,3.21,5.12
CCAGACAGGTGAAAGGTAACCCAGTCTGGTACGC,0.747,1.35,0.881,-0.455,1.83,0.935,-0.0283,-0.223
ACTATTAGTTGAGACTAGGGCAACCGATAGGTTG,0.465,0.376,0.586,-0.0472,0.0824,1.25,-0.533,-0.353
TCTTGTAGATCAATAGAGGATAAGAAAGTGCGCT,-0.566,0.208,0.365,0.919,0.16,1.5,-0.588,0.0606
CAAACTAGGTCACGAAACGTCAAAGTCGAATGAC,3.21,4.59,5.27,1.07,3.8,3.28,1.52,0.534
GCAGGCAGGTGAAACGCAGGTAACTCAGGGTGGC,-0.0937,0.946,0.484,-0.721,0.329,1.58,-0.371,-0.723
GCTTGTAGATCAAGGTTACGAAAGACTAAGCTAA,0.837,0.713,0.558,0.173,1.09,1.81,0.263,-0.274
TCAAACAGGTGAAGGTAACTCAGGTACGCAGTCG,0.716,0.691,0.597,1.43,1.13,1.44,0.12,0.467
GCGAGTGGGGCATCAGCAGGTTACCATAACTTAA,0.915,1.05,0.378,-0.215,0.32,0.958,0.127,-0.291
CCTAGCACGCCAGGGTCACTCAAGCATTTCGCTT,2.65,2.94,2.18,0.65,3.14,2.76,1.12,0.973
TGAATAAGGTTAAAGATCAGGGAACGTGGCGTCG,1.04,2.51,1.72,0.599,3.39,2.48,0.616,0.301
ATCGAAAGGTCGAAGGTGAGTTTACCCACCCGAA,2.62,4.3,3.49,1.41,5.2,2.45,0.143,3.11
CCTACTGGGCCAAAAACGTCATTGATGCCGATAA,-0.34,-0.089,-0.172,-0.196,0.029,-0.371,-0.47,-0.735
TTACCAGGGTGAAGGTCGTTGATCCCTCTGTAGA,1.74,1.16,0.774,-0.374,2.14,1.84,0.461,0.856
CCTAGCAGGCCAGTGTCACTCAAGCATTTCGCTT,0.0425,-0.0888,-0.171,0.13,-0.38,-0.213,-0.656,-0.509
